In the library only some 12% were active in any assay of this set; here they are far more common.
HP1b chromo inh: blocks HP1-beta chromodomain binding to methylated histone tails; AID 540317; 390,000 tested, 0.56% active; Potency, µM (top dose mostly 114 µM), actives largely listed as inhibitors; AlphaScreen HP1-beta / biotin-H3K9me3 peptide binding; note: nearly all actives have a fitted effect of over 70% in size
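AlphaScreen: HP1-beta (50 nM) preformed 30 min with biotin-H3(1-18)K9me3 peptide (50 nM) in PBS pH 7.4, 0.01% Tween-20. Compound added for 30 min at RT, then streptavidin donor/nickel chelate acceptor beads (10 ug/mL) for 30 min.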
L3MBTL1 block: blocks human L3MBTL1; AlphaScreen L3MBTL1–H3K9me1 peptide binding; Potency, µM (highest dose often 57.1 µM), most hits filed as inhibitors; 230,000 tested, 0.66% active; AID 485360; note: nearly all actives have a fitted effect of over 60% in size
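Displacement of a biotinylated histone H3(1-15) peptide monomethylated at Lys9 (75 nM) from L3MBTL1 (50 nM) was measured by AlphaScreen after a 30 min room-temperature compound incubation; cefsulodin titration served as intraplate control.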
G9a block: blocks human histone lysine methyltransferase G9a; Q96KQ7; G9a H3K9 monomethylation, AlphaScreen, 2 h; Potency, µM (series often up to 102 µM), usual class: inhibitors; 350,000 tested, 8.8% active; AID 504332; note: nearly all actives have a fitted effect of over 75% in size
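AlphaScreen detection with an anti-monomethyl H3K9 antibody quantified product after a 2 h room-temperature reaction containing 500 nM biotinylated H3K9 peptide, 20 µM SAM and 20 nM enzyme, which had been preincubated 15 min with compound.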
BAZ2B block: blocks human BAZ2B; Q9UIF8; AlphaScreen BAZ2B-H3K14Ac peptide displacement; Potency, µM (top dose mostly 114 µM), usual class: inhibitors; 360,000 tested, 4.4% active; AID 504333; note: nearly all actives have a fitted effect of over 60% in size
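Complex of BAZ2B and biotin-H3K14Ac (50 nM apiece) forms over 30 min at RT, then faces library compounds up to 110 uM for another 30 min; AlphaScreen beads added, 20 min dark incubation, luminescence read.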
Sfp PPTase inh: blocks B. subtilis Sfp PPTase activity; Potency, µM, usual class: inhibitors; Q9F4F7; 310,000 tested, 3.5% active; Biochemical Sfp PPTase activity, qHTS; AID 1490;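 note: the enzyme is Sfp with the accession as filed and its product quenches rhodamine fluorescence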
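Fluorescence-quenching assay with 15 nM Sfp, 5 uM rhodamine-CoA and 12.5 uM BHQ-2-labelled ybbR peptide in pH 7.6 Hepes/MgCl2 buffer. Enzyme was pre-incubated with compound for 15 min at room temperature. Rate was taken from the 30-min fluorescence change (525/598 nm).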
JMJD2A Tudor: blocks the human JMJD2A Tudor domain. O75164. AlphaScreen JMJD2A-Tudor / H3K4me3 peptide binding. Potency, µM (titrated, usually from 114 µM), actives largely listed as inhibitors. 390,000 tested, 4.4% active; note: nearly all actives have a fitted effect of over 50% in size
A number is an active result; i = inactive; ? = inconclusive; nt = no result shown; [ ] = dose if it differs, or a comment. Calls come from the whole dose curve; as a rule, active = well fitted curve in the direction sought with a large enough effect; inconclusive = small, poorly fitted or top-dose-only effect, or another doubt; inactive = no such curve, though single readings can be large; an effect the other way counts as inactive or inconclusive.

SMILES | HP1b chromo inh | L3MBTL1 block | G9a block | BAZ2B block | Sfp PPTase inh | JMJD2A Tudor
Cc1ccc(Nc2ccc3cc(S(=O)(=O)N4CCC(C)CC4)ccc3n2)c(Cl)c1 | i | nt | 15.8µM | i | nt | i
FC(F)(F)c1ccccc1-c1nccc(NCc2cccs2)n1 | nt | nt | i[0.501 µM] | nt | i | nt
CCOC(=O)OCC1OC(C#CC(C)(C)C)C=CC1OC(=O)OCC (stereo unspecified) | nt | nt | nt | nt | i | nt
CCc1nc(Nc2ccccc2F)c2oc3ccccc3c2n1 | i | nt | 50µM | 56µM | i | i
O=C(O)C1=C[C@H](c2ccccc2)C[C@H](OCCCCO)O1 | i | nt | nt | nt | nt | i
CC1=C(\C=C/C(C)=C/C=C\C(C)=C\C(=O)O)C(C)(C)CCC1 | nt | nt | 10µM | nt | i | nt
CC(C)(C)C(=O)[C@@H]1[C@@H]2C(=O)N(Cc3ccccc3)C(=O)[C@@H]2[C@H]2c3ccccc3C=CN12 | nt | nt | 10µM | i | i | nt
CCC(COC(=O)c1ccccc1)Oc1cc(NCc2ccccc2)c2ncn(C(C)C)c2c1 (stereo unspecified) | i | ? | nt | nt | nt | 44.7µM
O=[N+]([O-])c1ccc(S(=O)(=O)N2CCSC2c2ccco2)cc1 (stereo unspecified) | i | ? | 8.9µM | ? | 40µM | ?
CCOC(=O)c1c(NC(=O)c2ccn(CC)n2)sc2c1CCC2 | i | nt | i | i | i | i
CC(C)CSc1nc2c(c(=O)[nH]c(=O)n2C)n1CC(O)COc1cccc2ccccc12 (stereo unspecified) | ? | i | 4µM | i | 28µM | ?
O=C(O)COc1ccccc1/C=C1\SC(=S)N(NC(=O)c2ccccc2O)C1=O | i | 13µM | i[2.33 µM] | 14µM | nt | 3.2µM
COc1cc(/C=N/n2nnnc2N)ccc1O | i | i | ? | i | i | i
CCCCN(CCCC)S(=O)(=O)c1ccc(N2CCCC2=O)c([N+](=O)[O-])c1 | i | nt | nt | nt | nt | 32µM
COC(=O)c1cc(NC(=O)c2ccccc2)c(=O)oc1C | i | nt | 45µM | i | i | i
S=c1[nH]c2cc(Cl)ccc2s1 | i | i | 1.8µM | i | i | ?
c1ccc2c(c1)CCN2CCN1CCc2ccccc21 | i | i | 3.5µM | ? | i | i
CCOC(=O)N/N=C/c1ccc(N2CCOCC2)s1 | i | i | 39.8µM | i | i | i
O=C1C(Cc2ccccc2)Nc2ncnc(N3CCc4ccccc4C3)c2N1Cc1ccc(Br)cc1 (stereo unspecified) | nt | i | i[2.33 µM] | i | nt | nt
O=S(=O)(c1ccccc1)N1CCN(C2CCN(Cc3ccccc3)CC2)CC1 | i | i | i | i | i | i
CCOc1cc(/C=N/n2cnnc2)ccc1OCC(=O)Nc1ccccc1OC | i | nt | i[12.7 µM] | i | i | i
Cc1cccc(-c2n[nH]c(=S)n2-c2ccccc2)c1[N+](=O)[O-] | i | i | 2.2µM | i | i | 35µM
Cc1occc1C(=O)n1nnc2ccccc21 | i | nt | ? | i | 31.6µM | i
CC1(C)CC(NC(=O)COc2ccc3ccc(=O)oc3c2)CC(C)(C)N1 | i | nt | i | i | i | i
O=C(NCC(Cl)c1ccc2ccccc2c1)c1c(F)cccc1F (stereo unspecified) | i | nt | ? | ? | i | i
SMILES | HP1b chromo inh | L3MBTL1 block | G9a block | BAZ2B block | Sfp PPTase inh | JMJD2A Tudor
COc1cc(OC)cc(C(=O)Oc2ccc(/C=N/Nc3nc4ccccc4s3)cc2OC)c1 | i | i | 28µM | i | i | i
Cc1ccc2nc(SCC(=O)N3CCCc4ccccc43)nc(=O)n2c1 | i | nt | nt | nt | nt | i
O=c1cnnc(N/N=C/C2CC=CCC2)[nH]1 (stereo unspecified) | i | nt | i | 8.9µM | 45µM | 32µM
C=CCc1ccc(OCC(O)CN2CCCCC2)c(OC)c1 (stereo unspecified) | i | i | ? | i | i | i
CC1=NN2C(=N)/C(=C\c3ccc(SCc4ccccc4)o3)C(=O)N=C2S1 | i | nt | i[12.7 µM] | i | i | ?
COc1ccc2c(c1)CCc1cn[nH]c1-2 | i | nt | i | i | i | ?
CCc1cc(-c2n[nH]c(CCC(=O)O)c2-c2nc3ccccc3n2C)c(O)cc1O | i | nt | 7.08µM | i | i | i
CN(C)CCCn1c(SCc2c(Cl)cccc2Cl)nnc1-c1ccncc1 | ? | i | 10µM | 70.8µM | i | 20µM
CCCCCc1nn2cc(-c3ccccc3)nc2s1 | i | nt | i | i | nt | i
O=C1Nc2ccccc2C1=Nc1ccc2[nH]c3ccccc3c2c1 | ? | nt | nt | nt | nt | 35.5µM
O=c1[nH]nc(SCc2nc3ccccc3s2)n1C1CC1 | i | i | 7.9µM | i | i | i
Cc1cc(OCC(=O)Nc2ccncc2)ccc1Cl | i | i | nt | ? | i | i
COCCN(CCOC)S(=O)(=O)c1ccc(C(=O)Nc2sc3c(c2C(N)=O)CCCCC3)cc1 | ? | i | 35.5µM | i | 50.1µM | i
